For 39 compounds, outcome and AC50 results are on record in PubChem BioAssay (EPA / NIEHS).

Records with an inconclusive call do not appear. Calls of active or inactive are those of the source. Rule for the calls: active = hit-call score of the fitted dose curve at least 0.9, where 1 is the maximum; inconclusive = response in the unintended direction; inactive = score below 0.9.

Chain of Retinoic acid receptor RXR-alpha (Homo sapiens) (P19793 whole entry, looked up, the tested form may be a part): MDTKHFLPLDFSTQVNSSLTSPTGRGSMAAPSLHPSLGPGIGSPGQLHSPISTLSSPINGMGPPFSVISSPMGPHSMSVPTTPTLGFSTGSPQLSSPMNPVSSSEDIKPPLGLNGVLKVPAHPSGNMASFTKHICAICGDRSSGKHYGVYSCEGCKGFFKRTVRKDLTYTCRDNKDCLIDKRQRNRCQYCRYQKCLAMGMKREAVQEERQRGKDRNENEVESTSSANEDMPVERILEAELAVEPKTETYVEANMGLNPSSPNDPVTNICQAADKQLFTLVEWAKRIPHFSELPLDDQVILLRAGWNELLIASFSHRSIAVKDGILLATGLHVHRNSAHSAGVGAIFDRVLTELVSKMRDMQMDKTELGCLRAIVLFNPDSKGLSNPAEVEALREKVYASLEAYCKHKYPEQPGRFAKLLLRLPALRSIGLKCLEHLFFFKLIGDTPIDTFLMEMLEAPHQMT

In the test the target is Retinoic acid receptor RXR-alpha (Homo sapiens) (UniProt P19793). The test is described as follows: ATG_RXRa_TRANS: Attagene TRANS-FACTORIAL HepG2 Assay for human Retinoid X Receptor alpha (RXRa) (AID 2283012). Summed up:
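HepG2 cells transiently transfected with multiplexed GAL4-UAS reporter units and chimeric NR-GAL4 fusions, dosed 24 h. Reporter mRNA measured by RT-PCR, FAM labelling, HpaI digestion and capillary electrophoresis; gain-of-signal fitted relative to DMSO baseline.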
Consider `CCCCN(CCCC)C(=O)N(CCCC)CCCC`, for which the outcome was inactive.

Consider `CCCC(O)C(O)CO` (centres undefined), for which the result was inactive.

Turning to `CCCCCCCC(=O)OCC(O)CO` (centres undefined), the call was inactive.

As for `C=CC(C)(O)CCC=C(C)C` (centres undefined), the result was inactive.

On to `c1ccc2[nH]cnc2c1`, for which the call was inactive.

Regarding `CCc1ncc(C)[nH]1`, the outcome was inactive.

With `Cc1ncc[nH]1`, the outcome was inactive.

On to `CCOC(=O)COC(=O)c1cc(Oc2ccc(C(F)(F)F)cc2Cl)ccc1[N+](=O)[O-]`, for which the outcome was inactive.

Regarding `CCc1cc(Cc2cc(CC)cc(C(C)(C)C)c2O)c(O)c(C(C)(C)C)c1`, the compound was classed as inactive.

As for `CCCCCCC(CO)CCCC` (centres undefined), the outcome was inactive.

Turning to `Cc1[nH]c(=O)c(C#N)cc1-c1ccncc1`, the result was inactive.

In the case of `COS(=O)(=O)O`, the result was inactive.

In the case of `C=Cc1ccncc1`, the compound was called inactive.

As for `CN(C)C(=O)Nc1ccc(Oc2ccc(Cl)cc2)cc1`, the call was inactive.

As for `O=C(O)c1ccc(O)cc1`, the compound was classed as inactive.

On to `CC1CC(O)CC(C)(C)C1` (centres undefined), for which the outcome was inactive.

With `CCCCCC(=O)CC`, the outcome was inactive.

Consider `CC(=O)c1c(C)c([N+](=O)[O-])c(C(C)(C)C)c([N+](=O)[O-])c1C`, for which the AC50 is 6.93 µM (active).

Consider `Clc1ccc(C(c2ccccc2Cl)C(Cl)Cl)cc1` (centres undefined), for which the call was inactive.

As to `C[Si]1(C)O[Si](C)(C)O[Si](C)(C)O1`, the compound was called inactive.

For `NCCNc1cccc2ccccc12`, the call was inactive.

With `C#CC(C)(O)CC(C)C` (centres undefined), the call was inactive.

In the case of `CCCCCC(C=O)=Cc1ccccc1`, the compound was classed as inactive.

In the case of `Cc1ccc(S(N)(=O)=O)cc1`, the compound was called inactive.

For the compound `CCC(Cl)C(Cl)C(Cl)CC(Cl)C(Cl)C(C)Cl` (centres undefined), the result was inactive.

Consider `C[C@H]1O[C@@H](O[C@H]2[C@@H](O)C[C@H](O[C@H]3[C@@H](O)C[C@H](O[C@H]4CC[C@@]5(C)[C@H](CC[C@@H]6[C@@H]5C[C@@H](O)[C@]5(C)[C@@H](C7=CC(=O)OC7)CC[C@]65O)C4)O[C@@H]3C)O[C@@H]2C)C[C@H](O)[C@@H]1O`, for which the compound was classed as inactive.

Take `O=[N+]([O-])c1ccc(O)cc1C(F)(F)F`: the compound was classed as inactive.

`CCOC(=O)c1ccc(N)cc1`: the compound was classed as inactive.

With `C=CC(=C)CCCC(C)(C)OC(C)=O`, the call was inactive.

Turning to `COC(=O)c1cccnc1`, the compound was classed as inactive.

On to `CC(=O)CC(=O)Nc1ccccc1`, for which the result was inactive.

On to `COC(=O)C=C(C)CCC=C(C)C`, for which the result was inactive.

With `CCCCCCCCCCCCCCN(CCO)CCO`, the compound was classed as inactive.

Take `C[C@H]1C[C@@H](O)CC(C)(C)C1`: the result was inactive.

For the compound `O=C(O)CNc1ccccc1`, the compound was classed as inactive.

On to `Nc1ccccc1[N+](=O)[O-]`, for which the compound was classed as inactive.

For the compound `CCOc1ccccc1O`, the compound was called inactive.

As to `CCCC(=O)c1ccccc1`, the compound was classed as inactive.

Regarding `CC(=O)c1ccccn1`, the compound was classed as inactive.
